Compound activity as filed in PubChem.
HT1080 IDH1KD tx: HT-1080 IDH1 knockdown cell toxicity (counter line). actives 2% (n = 360,000). Potency, µM (titrated, usually from 46.1 µM), inactives show at the top dose activity, negative = toxicity, actives largely listed as cytotoxic. AID 686971. HT-1080 IDH1 knockdown viability, ATP luminescence, 48 h;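 note: potency is the fitted concentration of half-maximal effect; 0% = DMSO wells and -100% = cell-free medium wells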
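Cytotoxicity counter-line: IDH1KD HT-1080, 48 h, CellTiter-Glo. Curves classed by r2, magnitude and activity.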
TDP1 cell CPT: DT40-hTDP1 cell growth loss with CPT. chicken DT40 Tdp1-/-;hTDP1 cells + 20 nM CPT, ATP luminescence, 48 h. Potency, µM (titrated, usually from 46.2 µM), without a hit: at the highest dose activity change, negative = growth inhibition, hits mostly inhibitors. actives 12% (n = 420,000); note: potency is the fitted concentration of half-maximal effect; nearly all actives have a fitted effect of over 55% in size
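Chicken DT40 Tdp1-/- cells complemented with human TDP1, 400 cells/well, exposed to compounds plus 20 nM camptothecin for at least 48 h at 37 C; viability read as ATP content by CellTiter-Glo luminescence.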
ALOX12 inh: ALOX12 (human) lipoxygenase inhibition. AID 1671190. purified 12hLO, xylenol orange hydroperoxide absorbance. Potency, µM (series often up to 108 µM), without a hit: at the highest dose activity change, negative = inhibition, hits mostly inhibitors. P18054. actives 1.1% (n = 580,000); note: potency is the fitted concentration of half-maximal effect
Target sequence (P18054 whole entry, looked up): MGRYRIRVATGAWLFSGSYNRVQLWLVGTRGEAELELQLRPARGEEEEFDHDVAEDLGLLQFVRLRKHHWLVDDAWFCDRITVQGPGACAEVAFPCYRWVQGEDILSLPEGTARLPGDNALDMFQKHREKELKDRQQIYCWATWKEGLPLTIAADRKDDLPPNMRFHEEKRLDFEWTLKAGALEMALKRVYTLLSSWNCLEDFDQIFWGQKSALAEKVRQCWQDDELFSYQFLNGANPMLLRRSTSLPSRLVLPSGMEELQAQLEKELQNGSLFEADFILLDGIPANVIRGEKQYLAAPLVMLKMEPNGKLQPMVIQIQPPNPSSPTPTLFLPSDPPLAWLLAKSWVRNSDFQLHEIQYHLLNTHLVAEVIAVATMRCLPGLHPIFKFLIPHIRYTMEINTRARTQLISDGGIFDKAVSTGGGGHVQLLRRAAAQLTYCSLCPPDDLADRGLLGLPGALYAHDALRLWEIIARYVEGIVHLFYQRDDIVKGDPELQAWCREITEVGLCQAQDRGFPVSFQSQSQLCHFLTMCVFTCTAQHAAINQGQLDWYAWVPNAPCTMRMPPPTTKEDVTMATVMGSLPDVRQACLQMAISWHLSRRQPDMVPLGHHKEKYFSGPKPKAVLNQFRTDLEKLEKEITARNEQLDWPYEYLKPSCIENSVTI
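Hydroperoxide product was detected by ferrous iron/xylenol orange as the 573 to 405 nm absorbance ratio. Arachidonic acid at 40 uM (final) was turned over for 30 min at room temperature by 150 nM human 12hLO, pH 7.0 Hepes buffer, after 15 min compound preincubation.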
IL-1B inflam inh: inflammasome signaling inhibition, IL-1 beta readout. THP-1 LPS/ATP IL-1B secretion, AlphaLISA, 16 h; stronger effect = lower value. activity change, % at 57.5 µM. actives 4.7% (n = 360,000); in the data active = activity change below about -50%; inconclusive = mostly about -30% to -49%
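THP-1 cells pretreated 1 hr with compounds (up to 57.5 uM final), then stimulated with LPS (250 ng/mL final) plus ATP (1.25 mM final); secreted IL-1B measured by AlphaLISA after 16 hr, decreased signal indicating inhibition.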
DT40 TDP1 no CPT: qHTS for Inhibitors of human tyrosyl-DNA phosphodiesterase 1 (TDP1): qHTS in cells in absence of CPT | Potency, µM (series often up to 46.2 µM), for inactives: top-dose activity change, negative = growth inhibition, usual class: inhibitors | actives 15% (n = 420,000) | DT40 Tdp1-/- hTDP1 cells, no CPT, ATP luminescence, 48 h; note: potency is the fitted concentration of half-maximal effect; nearly all actives have a fitted effect of over 55% in size
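Chicken DT40 Tdp1-/- cells complemented with human TDP1, screened without camptothecin (DMSO vehicle only), 400 cells/well. Compounds pin-transferred, cells incubated at 37 °C for at least 48 hr. Growth read as ATP-dependent luminescence (CellTiter-Glo, 30 min at RT).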
HT1080-NT tox: kills 2HG-producing HT-1080-NT fibrosarcoma cells; AID 686970; HT-1080-NT fibrosarcoma viability, CellTiter-Glo ATP luminescence, 48 h; Potency, µM (highest dose often 46.1 µM), without a hit: at the highest dose activity, negative = less viability, usual class: cytotoxic; actives 1.6% (n = 360,000);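 note: NT is the 2HG producing partner of a matched IDH1 knockdown line; potency is the fitted concentration of half-maximal effect; 0% = DMSO-treated cells and -100% = media-only wells without cells; nearly all actives have a fitted effect of over 55% in size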
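Fibrosarcoma NT cells, 750 per well in 5% FBS RPMI, were exposed to compound for 48 hours. Viability: CellTiter-Glo luminescence.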
The depositor's hits bear a star; ? = inconclusive; . = not tested or not shown; [ ] = another dose, or the depositor's remark. The entries come from a sample that favours hits as a whole. Unless noted, calls come from the whole dose curve; as a rule, active = well fitted curve in the direction sought with a large enough effect; inconclusive = small, poorly fitted or top-dose-only effect, or another doubt; inactive = no such curve, though single readings can be large; an effect the other way counts as inactive or inconclusive. Unless noted, % is set by controls: 0 for no effect and ±100 for the full control effect.

SMILES	HT1080 IDH1KD tx	TDP1 cell CPT	ALOX12 inh	IL-1B inflam inh	DT40 TDP1 no CPT	HT1080-NT tox
CC(C)(C)c1cc(C[C@@H]2CC[C@H](O)[C@@H](CN(CC3CC3)CC3CC3)O2)no1	.	.	29%[176 µM]	.	.	.
Cc1cc(N2CCC(C)CC2)nc(-c2ccccc2O)n1	-1%	-25%	2%	3	-16%	-2%
CCOC(=O)Cn1c(=N)n(CCOc2ccc(F)cc2)c2ccccc21	17%	7%	?	-4	-2%	23%
CN1CCOC(CNCc2ccc3ccccc3c2)C1 (stereo not drawn)	.	.	18%	.	.	.
c1ccc(Cn2nnc3c(N4CCCCCC4)ncnc32)cc1	-25%	?	-13%	-12	16µM*	-22%
CCn1c2ccccc2c2cc(NC(=O)c3cc(OC)c(OC)c(OC)c3)ccc21	1.5µM*	1.3µM*	3%[57.4 µM]	14	1.3µM*	0.82µM*
COc1ccccc1OCC(O)Cn1c(=N)n(Cc2ccccc2)c2ccccc21 (stereo not drawn)	-13%	21µM*	-19%	-73*	8.2µM*	?
S=c1[nH]nc(-c2ccccn2)n1/N=C/c1ccc(Cl)cc1	3%	1%	28µM*	9	-15%	17%
COCCOc1ccc(C(=O)/C=C/c2cccc(O)c2)cc1OC	.	.	-23%	.	.	.
CCNC(=O)Nc1ccc(OCC(=O)NCc2ccc(C)cc2)nc1	.	.	30%	.	.	.
COc1ccc(NC(=O)C2Cc3c(-c4cccc(C(C)=O)c4)ccnc3O2)cc1 (stereo not drawn)	1.8µM*	2.3µM*	-2%	-3	2.9µM*	?
Cc1ccc(S(=O)(=O)N2CCOCC2)cc1C(=O)Nc1ccc(-c2cn3ccsc3n2)cc1	0%	11µM*	-23%	14	11µM*	-13%
COc1cc(CCC(=O)N2CCc3n[nH]c(=O)n3CC2)on1	.	.	5%	.	.	.
O=C(CCn1cncn1)N1CCC(c2[nH]ncc2-c2cccc(F)c2)CC1	.	.	34%	.	.	.
Cc1ccnc(NS(=O)(=O)c2cnc(Cl)c(Br)c2)c1	20%	-24%	-13%	-92*	-17%	17%
O=C(c1csc(-c2ccsc2)n1)N1CCCC1c1ccc2c(c1)OCCCO2 (stereo not drawn)	.	.	8%	.	.	.
O=C(CCS(=O)(=O)c1ccccc1)N(CCCN1CCOCC1)c1nc2ccccc2s1	?	5.2µM*	-29%	-107*	3.7µM*	1%
Cc1ccc(C(=O)N2CCn3c(nnc3C3CCCNC3)C2)cc1 (stereo not drawn)	.	.	41%[176 µM]	.	.	.
CCN(C[C@H]1N[C@@](CC)(C(=O)OC)[C@H]2C(=O)N(Cc3ccccc3)C(=O)[C@@H]12)C(=O)c1ccc(C)cc1	-3%	?	-20%	0	15µM*	7%
Cc1cc(C)cc(NC(=O)CC23CC4CC(C2)CC(n2nnc(C)n2)(C4)C3)c1	-4%	?	0%	-75*	-13%	4%
Cc1ccc(NC(=O)CC(C)(C)CC(=O)O)cc1C	.	.	-1%	.	.	.
Cc1[nH]nc2ccc(-c3cncc(OC[C@@H](N)Cc4ccccc4)c3)cc12	.	.	7.7µM*	.	.	.
CC(=O)Nc1cccc(OCCCNC(=O)c2ccc(F)cc2)c1	6%	5%	?	26	-8%	0%
COCCn1ncc(N2CCC(NC(=O)COc3ccc(F)cc3)CC2)cc1=O	.	.	19%	.	.	.
COc1ccc(NC(=O)c2cc3c(N4CCSCC4)nc(C)cn3n2)cc1OC	.	.	2%	.	.	.
CCOC(=O)c1ccc2ncc(C(=O)OCC)c(NCCc3ccc(OC)c(OC)c3)c2c1	.	26µM*	2%	.	15µM*	.
